# Compound activity deposited in PubChem by National Center for Advancing Translational Sciences (NCATS).
# This is a sample that favours compounds with a hit; in the whole collection about 4.7% have one here.
# D1 agonist: Allosteric Agonists of the Human D1 Dopamine Receptor: qHTS. D(1A) dopamine receptor (Homo sapiens), P21728. HEK293 T-REx D1 cells, calcium flux, agonist mode. activation, % at 2 µM. 1% of 360,000 active. AID 504660, 2011; also: 0% is about no effect
# Target sequence (P21728 whole entry, looked up): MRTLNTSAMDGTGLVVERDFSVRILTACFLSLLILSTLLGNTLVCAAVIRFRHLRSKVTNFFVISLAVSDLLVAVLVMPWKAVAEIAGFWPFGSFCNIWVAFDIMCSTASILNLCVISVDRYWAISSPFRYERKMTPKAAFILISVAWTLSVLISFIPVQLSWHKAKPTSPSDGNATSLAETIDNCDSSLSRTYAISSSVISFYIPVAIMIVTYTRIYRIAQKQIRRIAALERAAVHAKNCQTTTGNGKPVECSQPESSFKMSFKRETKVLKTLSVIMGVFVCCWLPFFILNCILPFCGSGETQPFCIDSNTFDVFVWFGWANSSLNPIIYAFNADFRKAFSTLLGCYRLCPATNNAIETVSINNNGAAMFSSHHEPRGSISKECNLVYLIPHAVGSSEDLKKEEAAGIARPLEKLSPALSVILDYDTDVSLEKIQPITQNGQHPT
#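 Inducible HEK293 T-REx D1 cells, force-coupled to calcium signalling, were plated at 4000 cells/well with tetracycline and held overnight at 30 C. After no-wash calcium dye loading, compound-evoked calcium rise over 180 s flagged agonists.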
# D1 potentiator: Potentiators of Human D1 Dopamine Receptor: qHTS; potentiation, % at 10 µM; D(1A) dopamine receptor (Homo sapiens), P21728; HEK293 TREx D1 cells, calcium flux, dopamine EC20 potentiation; 0.036% of 360,000 active; in the data active = potentiation above about 30%; also: 0% is about no effect
# D1 antagonist: Antagonist of Human D 1 Dopamine Receptor: qHTS | HEK293 TREx D1 cells, calcium flux, dopamine EC80; stronger effect = lower value | 3.2% of 360,000 active | activity change, negative = inhibition, % at 10 µM | D(1A) dopamine receptor (Homo sapiens), P21728; in the data active = activity change below about -30%; also: % is scaled to controls: 0 for no effect and ±100 for the full control effect
#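 Tetracycline-induced HEK293 Trex D1 cells, force-coupled to calcium, dye-loaded; compounds added and read 180 s, then EC80 dopamine added and calcium flux tracked kinetically another 180 s.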
# TRHR agonist: qHTS for Small Molecule Agonists and Allosteric Enhancers of Human TRH Receptor: Primary Screen for Agonists. 0.18% of 360,000 active. Thyrotropin-releasing hormone receptor (Homo sapiens), P34981. activation, % at 2 µM. TRHR cells, calcium flux fluo-8, FDSS agonist mode; also: 0% is about no effect
#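 TRHR-expressing cells, plated overnight in medium with 10% serum, were loaded with fluo-8 calcium dye at room temperature. After a 10 s baseline, library compound was pin-added and calcium release was recorded kinetically (ex 480/em 530) as agonist response.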
# TRHR enhancer: qHTS for Small Molecule Agonists and Allosteric Enhancers of Human TRH Receptor: Primary Screen for Enhancers; Thyrotropin-releasing hormone receptor (Homo sapiens), P34981; TRHR cells, fluo-8 calcium fluorescence, EC20 TRH enhancement; enhancement, % at 2 µM; 0.66% of 360,000 active; AID 493056, 2011; in the data active = enhancement above about 30%; also: 0% is about no effect
#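 TRHR-expressing cells loaded with fluo-8 calcium dye were read kinetically (ex 480/em 530) during compound addition, then stimulated with an EC20 of TRH (10 nM final). Enhancement of the Gq-mediated intracellular calcium response was scored.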
# Active calls of the source: *; nt = no result given. Rule as the data show it, unless noted: active = activation above about 30%; inactive = the rest.
SMILES,D1 agonist,D1 potentiator,D1 antagonist,TRHR agonist,TRHR enhancer
COC(=O)c1c(NC(=O)CN2C(=O)C(=O)N(C(C)C)C2=O)sc(C)c1C,0,-3,-37*,0,-2
N#Cc1nc(Nc2cc(F)cc(F)c2)nc(NC2CCCC2)n1,9,-3,-18,2,1
CCOC(=O)c1cc(S(=O)(=O)NCc2ccc(F)cc2)[nH]n1,3,-2,-21,-1,3
CC(=O)Nc1ccc(SC[C@H](Cc2ccccc2)N2CC[C@@H](O)CCC2=O)cc1,-1,-1,-18,0,0
Oc1ccc(C[C@@H]2CNCCN2CCC23CC4CC(CC(C4)C2)C3)cc1,95*,2,34,0,9
Cc1ccccc1CNC(=O)c1ccc(CS(=O)Cc2ccc(Cl)cc2)o1 (stereo not drawn),1,-4,6,-1,1
CCN(C(=O)COC(=O)/C=C/c1c(C)nn(-c2ccccc2)c1C)C1CCS(=O)(=O)C1 (stereo not drawn),5,3,25,0,0
CCCNC(=S)N1CCN(C(c2ccccc2)c2ccccc2)CC1,1,-7,-33*,0,-7
Oc1c(C(c2ccccc2F)N2CCN(c3ccccc3F)CC2)sc2nc(-c3ccco3)nn12 (stereo not drawn),-4,1,nt,0,3
COc1ccc2[nH]c(=O)c(CN(CCCN3CCOCC3)C(=O)NCc3ccccc3)cc2c1,1,-1,-37*,0,-1
N#Cc1c(-c2ccc(Cl)cc2)ccn2nc(C3CCCCC3)nc12,-3,-4,-31*,2,-4
CCCCN(CC)C(=O)c1ccc2c(c1)NC(=O)c1ccccc1S2,3,0,-45*,-1,-12
Cc1ccnc(NC(=O)C2CC(=O)N(Cc3ccccc3)C2)c1 (stereo not drawn),22,1,-44*,1,4
CCC1CCCCN1C(=O)Cn1c(=O)n(-c2ccc(Cl)c(Cl)c2)c(=O)c2c(C)c(C(=O)N(C)C)sc21 (stereo not drawn),0,0,-34*,-1,-3
COc1ccc(C(CCNCc2ccc(OC(C)C)cc2)c2ccccc2OC)cc1 (stereo not drawn),59*,3,10,1,5
CC(NC(=O)c1cc(F)c(F)cc1Cl)C1CC2CCC1C2 (stereo not drawn),4,-4,10,-1,-2
COc1ccc(S(=O)(=O)c2nnn(-c3cccc(OC)c3)c2N)cc1,30,-2,1,2,-1
COc1cc(CCC(C)NCc2ccccc2)ccc1O (stereo not drawn),5,-3,-1,1,1
CCS(=O)(=O)N1CCc2cc(C(=O)Nc3cccc(NC(C)=O)c3)ccc21,1,-3,1,-1,-7
Nc1c(C(=O)Nc2nc3ccccc3s2)sc2nc(-c3cccs3)ccc12,112*,-3,3,-1,2
Cc1cc(C)c2c(NC(=O)c3ccccc3Cl)c(C(=O)NCc3ccc(Cl)cc3)sc2n1,0,-4,-10,0,-3
COc1ccc(OC)c(NC(=O)c2nnn(Cc3ccc(Br)cc3F)c2N)c1,5,0,39,7,17
C#CCOCCOCCOCCNc1nc(N2CCN(C(=O)CCCCCCCCCCNC(=O)Cn3cc(CCCCCN)nn3)CC2)nc(N2CCN(C(=O)CCCCCCCCCCNC(=O)[C@H]([C@@H](C)CC)n3cc(CCCCCN)nn3)CC2)n1,43*,20,110,9,4
Cc1ccc(C)c(N2CCN(S(=O)(=O)c3ccc4[nH]c(=O)ccc4c3)CC2)c1,4,-4,-11,-1,-3
COc1ccc(-c2nn(-c3ccccc3)cc2C(=O)Nc2ccccc2OC)cc1,10,-4,-14,-2,44*
SMILES,D1 agonist,D1 potentiator,D1 antagonist,TRHR agonist,TRHR enhancer
Cc1ccc(N(C)C(=O)C2CCN(S(=O)(=O)c3ccc4c(c3)oc(=O)n4C)CC2)cc1,-1,7,-14,0,1
Cc1cc2c(s1)c1cnn(Cc3cc(F)c(F)c(F)c3F)c(=O)c1n2C,-2,13,-11,0,2
COCCNC(=O)c1cc2sccc2n1C,1,-7,-8,0,5
O=S1(=O)N=C(N=Nc2c(O)[nH]c3ccccc23)c2ccccc21,4,0,-34*,0,-3
CNC(=O)c1c[nH]c2ccc(S(=O)(=O)Nc3cccc(SC)c3)cc2c1=O,3,2,-86*,1,3
COc1ccc(-n2ncc3c2ncn2nc(Cc4ccccc4)nc32)cc1,2,0,-34*,0,2
CN(C)S(=O)(=O)c1cccc(NC(=O)c2cccc(S(=O)(=O)N3CCc4ccccc43)c2)c1,5,-5,-57*,1,2
CCCCN1CCc2c([nH]c3ccccc23)C1=O,1,0,-5,0,1
